This is a sample that favours compounds with a hit; in the whole collection about 17% have one here.
ATXN viability = cell viability loss in ATXN counter-screen | S2 cells (HEK-293 line with an ATXN2-luciferase reporter) viability, CellTiter-Fluor protease fluorescence, 24 h | actives 0.49% (n = 400,000) | Potency, µM (top dose mostly 56.7 µM), actives largely listed as cytotoxic; also: nearly all actives have a fitted effect of over 40% in size
HepG2 tox = counter-screen for TGF-b inhibitors: cytotoxicity in HepG2 cells | HepG2 CAGA-GFP viability, ATP luminescence, 18 h | Potency, µM (titrated, usually from 46.1 µM), for inactives: at the highest dose activity change, negative = cytotoxicity, actives largely listed as cytotoxic | actives 0.76% (n = 410,000) | AID 588856
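CellTiter-Glo luminescence gave cytotoxicity after 18 hours at 37 degrees C. The cells were HepG2 CAGA-GFP in 1% FBS DMEM, stimulated with 500 pg/mL TGF-beta after compound addition. %Activity was normalised to no-cell wells (complete cell-killing) and DMSO (no toxicity), and curves were fitted and classified.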
DT40 TDP1 CPT = DT40-hTDP1 cell growth loss with CPT; chicken DT40 Tdp1-/-;hTDP1 cells + 20 nM CPT, ATP luminescence, 48 h; Potency, µM (doses to about 46.2 µM), without a hit: at the highest dose activity change, negative = growth inhibition, usual class: inhibitors; actives 12% (n = 420,000); also: % is scaled to controls: 0 for no effect and ±100 for the full control effect; nearly all actives have a fitted effect of over 55% in size
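Chicken DT40 Tdp1-/- cells complemented with human TDP1, 400 cells/well, exposed to compounds plus 20 nM camptothecin for at least 48 h at 37 C; viability read as ATP content by CellTiter-Glo luminescence.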
ATXN2 expr inh = inhibitors of ATXN2 expression. HEK-293 ATXN2-luciferase reporter, luminescence, 24 h. Potency, µM (titrated, usually from 57 µM), for inactives: at the top dose activity change, negative = inhibition, actives largely listed as inhibitors. actives 0.72% (n = 360,000). AID 1745845; also: % is scaled to controls: 0 for no effect and ±100 for the full control effect; nearly all actives have a fitted effect of over 55% in size
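ATXN2-luciferase reporter cells (luciferase flanked by upstream and downstream ATXN2 gene portions) were treated 24 h at 37 °C with compounds at up to 57 uM. SteadyGlo luminescence gave expression; GF-AFC fluorescence gave viability.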
DT40 TDP1 no CPT = qHTS for Inhibitors of human tyrosyl-DNA phosphodiesterase 1 (TDP1): qHTS in cells in absence of CPT; DT40 Tdp1-/- hTDP1 cells, no CPT, ATP luminescence, 48 h; Potency, µM (doses to about 46.2 µM), inactives show at the top dose activity change, negative = growth inhibition, most hits filed as inhibitors; actives 15% (n = 420,000); AID 686978, 2013; also: % is scaled to controls: 0 for no effect and ±100 for the full control effect; nearly all actives have a fitted effect of over 55% in size
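Growth of hTDP1-complemented DT40 Tdp1-knockout cells is measured by ATP luminescence after at least 48 hr compound exposure at 37 °C, with DMSO substituting for the 20 nM CPT used in the parallel screen.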
TGFb SMAD3 inh = TGF-b pathway inhibition | Potency, µM (highest dose often 46.1 µM), for inactives: at the top dose activity, negative = inhibition, usual class: inhibitors | HepG2 CAGA-GFP TGF-b/SMAD3 reporter, GFP fluorescence, 18 h; TGF-beta stimulated, 500 pg/mL final | AID 588855 | actives 1.2% (n = 410,000); also: % is scaled to controls: 0 for no effect and ±100 for the full control effect; nearly all actives have a fitted effect of over 65% in size
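Cell-based qHTS in HEPG2 carrying a CAGA-GFP Smad reporter; compounds added before 500 pg/mL final TGF-beta, 18 h incubation at 37 degrees C, GFP fluorescence quantified per cell by imaging cytometry.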
* hit, by the source's call; i = inactive; ? = inconclusive; . = no result given; ! = a repeat was not active. Calls follow the shape of the dose curve; as a rule, active = well fitted curve in the direction sought with a large enough effect; inconclusive = small, poorly fitted or top-dose-only effect, or another doubt; inactive = no such curve, though single readings can be large; an effect the other way counts as inactive or inconclusive. Potency is read from the fitted curve at half-maximal effect.

SMILES | ATXN viability | HepG2 tox | DT40 TDP1 CPT | ATXN2 expr inh | DT40 TDP1 no CPT | TGFb SMAD3 inh
Cc1cccc(CN2CCN(C(=O)c3cccc4ccccc34)CC2)c1 | i | 5% | 16µM* | -11% | ? | -18%
COc1cc(C(C[N+](=O)[O-])c2c(C)[nH]c3ccccc23)cc(OC)c1OC (stereo not given) | i | -18% | ? | -19% | ? | 5%
COc1ccc(NC(=O)N(C)[C@H]2C[C@H]3c4[nH]c5ccccc5c4CCN3C(=O)[C@H]2CO)cc1 | i | -20% | -21% | 2% | ? | -20%
CCN(C(=O)CSc1n[nH]c(N)n1)C1CCCCC1 | i | 0% | -29% | 4% | 23% | 7%
CCc1nc2c(OCC3CCCCC3)cccn2c1N(C)C(=O)c1ccc(C)cc1 | 28µM* | -41% | 21µM* | -6% | 15µM* | ?
CCSc1nc2ccccc2[nH]1 | i | -25% | 4% | 3% | -1% | -12%
CCOc1ccc(CCNc2cc(C)nc3ncnn23)cc1OCC | i | -18% | 21µM* | -9% | 15µM* | -18%
COc1cccc(OCc2nc3ccccc3n2CCOc2ccccc2C)c1 | ? | -53% | ? | ? | ? | ?
CC(C)C(c1nnnn1C1CCCC1)N(C)C1CCCCC1 (stereo not given) | i | 4% | ? | -15% | ? | 4%
Cc1ccccc1Cn1cc(CCC(=O)NC(C)c2ccccc2)c2ccccc21 (stereo not given) | . | -35% | 13µM* | . | 23µM* | ?
COc1ccc(CNC(=O)CCS(=O)(=O)c2cc(Br)cc3c2N(C(=O)C2CC2)CC3)cc1 | i | -4% | ? | 8% | ? | -11%
CCN(c1ccccc1)S(=O)(=O)c1cc(C(=O)Nc2ccc(F)c(F)c2)ccc1F | ? | -30% | 23µM* | ? | ? | 11µM*
CC(=O)c1c(C)oc2ccc(N(C(C)=O)S(=O)(=O)c3cccc([N+](=O)[O-])c3)cc12 | i | -10% | 21µM* | . | ? | -4%
O=S(=O)(c1ccc(N2CCC(c3ccc(Cl)cc3)=N2)cc1)N(CCO)CCO | . | 20µM* | ? | -27% | ? | ?
CCCN(CC(=O)Nc1ccccc1C)C(=O)CCl | ? | -79% | 2.6µM* | ? | 2.1µM* | 5.6µM*
CC(C)C1C(=O)N(Cc2cn(CCC3OCCO3)nn2)CCS(=O)(=O)N1Cc1ccc(-c2cccc(CO)c2)cc1 (stereo not given) | i | -22% | ? | -1% | 23µM* | 0%
CCCCn1c(CCc2ccccc2)nc2cc3[nH]c(=O)c(C(C)C)nc3cc21 | i | -34% | ? | -3% | ? | ?
CCCN1C(=O)c2ccccc2NC1c1ccc(OC)c(COc2cccc(OC)c2)c1 (stereo not given) | . | -18% | ? | . | 16µM* | 5%
CCC(=O)N1c2ccccc2CC1C(=O)NCc1cccc(C)c1 (stereo not given) | i | -21% | -17% | -3% | -3% | -16%
CC(=O)SC1CC2=CC(=O)CC[C@@]2(C)C2CC[C@@]3(C)[C@@H](CC[C@@]34CCC(=O)O4)C12 (stereo not given in full) | . | . | 13µM* | . | 16µM* | .
O=C(Nc1ccccc1Br)N1CCC(CN2CCCC2)CC1 | i | 16% | -3% | 4% | -20% | 0%
CC1(C(=O)Nc2ccc3[nH]ncc3c2)CCN1C(=O)CCc1ccccc1 (stereo not given) | i | 1% | ? | 12% | ? | 34%
OC(C1=C/C(=C\c2ccncc2)c2ccccc21)c1ccncc1 (stereo not given) | . | -37% | 11µM* | . | 11µM* | ?
O=C(/C=C/c1ccc(Cl)cc1)NC(=S)Nc1ccc(NC(=O)c2ccco2)cc1 | i | 10% | ? | -9% | 8.2µM* | -9%
CCOC(=O)[C@]12CCC=C1N(CCC1=CCCCC1)C(=O)[C@H](CC(=O)NCC1CCCCC1)C2 | i | . | 23µM* | 5% | ? | .
SMILES | ATXN viability | HepG2 tox | DT40 TDP1 CPT | ATXN2 expr inh | DT40 TDP1 no CPT | TGFb SMAD3 inh
COC(=O)c1cccc(CC2(C)C(=O)Nc3cc(-c4ccccc4Cl)ccc32)c1 (stereo not given) | ? | -21% | 16µM* | -33% | ? | 7%
CCOc1cc(C(=S)N2CCCC2)ccc1OCC(=O)Nc1c(C)cc(C)cc1C | i | 7% | 18µM* | -3% | 16µM* | -20%
O=C(Nc1c2c(nn1-c1ccc(Cl)cc1)CS(=O)(=O)C2)C1CC1 | i | 12% | -1% | 4% | 0% | 22%
Fc1ccccc1NC(=S)Nc1ccc(CN2CCOCC2)cc1 | i | -28% | 4% | 10% | 0% | -14%
CCOC(=O)Cc1csc(-n2sc3ccccc3c2=O)n1 | ? | 4% | 5.2µM* | 8% | 12µM* | 9%
Cc1noc(-c2ccc(CSCCC(=O)O)cc2)c1NC(=O)OC(C)c1ccccc1Cl (stereo not given) | . | . | . | 11% | . | .
CCNC(=S)N/N=C/c1cc(Br)cc(Br)c1OC | i | -19% | 5.2µM* | 2% | 6.5µM* | 1%
CN(C)CCNc1ccc(-c2nn(C)c(=O)c3ccccc23)cc1[N+](=O)[O-] | ? | -11% | ? | -6% | 23µM* | -8%
CC(=O)N1CCN(c2ccccc2NC(=O)c2cccc3c(Cl)cccc23)CC1 | ? | -33% | 15µM* | 0% | ? | -8%
COc1cc(C2C=C(C(=O)O)Nc3ncnn32)ccc1O (stereo not given) | i | 1% | -20% | 1% | -6% | 0%
NC(=O)CC(NC(=O)c1ccc(Br)cc1)c1ccc(NC2CCCCCCC2)c([N+](=O)[O-])c1 (stereo not given) | . | -4% | 16µM* | ? | 16µM* | -5%
CC1CC(C)(C)CC2(C1)NC(=O)N(CC(=O)N1CCN(S(=O)(=O)c3cccs3)CC1)C2=O (stereo not given) | i | -15% | ? | . | ? | -24%
